Measurements as given in PubChem BioAssay (NCI).
This is part of a sample that, as a whole, favours compounds with a hit. Of some 79,000 tested, about 15% had one in any assay. No stated cut-off is given here; in the data, active means growth inhibition above about 70%; inactive means the rest. Where a SMILES comes first, the peptide text is derived from it. [ ]: non-standard residue; d: D form. The star is where a group is joined. ξ: configuration not given here. X15 = COc1ccc(C(N*)c2ccc(OC)cc2)cc1; NMeF = CN[C@@H](Cc1ccccc1)C(=O)O; NMeD = CN[C@@H](CC(=O)O)C(=O)O; NMeV = CN[C@H](C(=O)O)C(C)C; ξNMeV = CNC(C(=O)O)C(C)C; Boc = CC(C)(C)OC(=O)*; ξNMeA = CNC(C)C(=O)O; ξV = CC(C)C(N)C(=O)O

Experiments:
[1] = NCI Yeast Anticancer Drug Screen. Data for the rad50 strain (AID 155);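 further: 0% = growth of vehicle-only cultures of the same strain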; settings: S. cerevisiae rad50 strain growth inhibition; at 50.0 µM; active compounds read high
Outline: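 Readout: growth inhibition relative to vehicle-treated cultures. Compound exposure was carried out in a genetically defined yeast strain deficient in DNA damage repair.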

[2] = NCI Yeast Anticancer Drug Screen. Data for the mec2-1 strain (AID 157); settings: S. cerevisiae mec2-1 strain, at 50.0 µM, active compounds read high
Outline: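 Vehicle-treated cultures served as reference for growth inhibition of compound-exposed mec2-1 yeast.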

[3] = NCI Yeast Anticancer Drug Screen. Data for the sgs1 mgt1 strain (AID 161);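 further: 0% = growth of cultures given vehicle only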; settings: S. cerevisiae sgs1 mgt1 strain, at 50.0 µM, active compounds read high
Outline: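 Mutant yeast exposed to compound; growth scored against vehicle-only wells.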

[4] = NCI Yeast Anticancer Drug Screen. Data for the cln2 rad14 strain (AID 165);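 further: 0% = growth equal to vehicle treated cultures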; settings: S. cerevisiae cln2 rad14 strain, at 50.0 µM, active compounds read high
Outline: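 Each compound was tested on cln2 rad14 yeast. Inhibition of growth was calculated against vehicle-exposed controls.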

[5] = NCI Yeast Anticancer Drug Screen. Data for the bub3 strain (AID 167); settings: S. cerevisiae bub3 mutant strain, at 50.0 µM, active compounds read high
Outline: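 Readout: yeast growth inhibition, expressed relative to vehicle-only wells. The test organism is a mutant strain from a panel with lesions in DNA repair or checkpoint genes.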

[6] = NCI Yeast Anticancer Drug Screen. Data for the mlh1 rad18 strain (AID 175); settings: S. cerevisiae mlh1 rad18 strain growth inhibition; at 50.0 µM; active compounds read high
Outline: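 Vehicle-treated cultures served as the reference for growth inhibition in a yeast strain carrying DNA damage repair alterations exposed to each compound.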

Measured: growth inhibition

CN1CCC(CO)CC1
inactive: [1] -12.8% | [2] -2.7% | [3] -2.65% | [4] 9.05% | [5] 11.8% | [6] -8.4%

c1ccc(CCc2cccnc2)nc1
inactive: [1] 26% | [2] -4.5% | [3] -21.6% | [4] 50% | [5] -6.1% | [6] -1.7%

COc1ccc(C(=O)Nc2ccn(CCOC(=O)c3ccc(OC)cc3)c(=O)n2)cc1
inactive: [1] -25.9% | [2] 16.9% | [3] -3.1% | [4] -4% | [5] 2.8% | [6] -3.55%

COCCCNC(=O)c1nc2ccccc2c(=O)n1NC(=O)Cc1ccccc1
inactive: [1] -14.1% | [2] -19.8% | [3] 7% | [4] 4.35% | [5] 0.3% | [6] -7.75%

COC(=O)[C@H]1C=C[C@@H](C)n2c(=O)c3cc4ccccc4cc3c(=O)n21
inactive: [1] -21.2% | [2] -1.55% | [3] -18.9% | [4] -7.95% | [5] -24% | [6] -18.2%

C=C(CN(C)C)C(=O)c1ccccc1OC
inactive: [1] 35.7% | [2] 30.1% | [3] 44.8% | [4] -25.9% | [5] 35.3% | [6] 18.8%

COC(=O)C(C(=O)c1ccccc1)C(C(=O)C(=O)Nc1ccc(OC)cc1OC)C(=O)C(=O)c1ccc(C)cc1 (stereo not given)
inactive: [1] -1.3% | [2] 10.8% | [3] 3.7% | [4] -3.9% | [5] 2.85% | [6] 19.6%

CC(=O)N[C@@H]1CCC[C@H](NC(C)=O)C1
inactive: [1] -9.75% | [2] -44.4% | [3] -12.7% | [4] -17.1% | [5] 12.7% | [6] -23.9%

CCOC(=O)C(=O)Nc1cccc(NC(=O)C(=O)OCC)n1
inactive: [1] 2.5% | [2] -21.6% | [3] -19.1% | [4] 4.4% | [5] -13.8% | [6] -6.05%

COc1ccccc1N=NC1=C2Nc3ccccc3N=C1N(c1ccccc1OC)C(=S)N2c1ccccc1C
inactive: [1] -10.3% | [2] -11.3% | [3] -16.4% | [4] -11.5% | [5] -2.95% | [6] -30.4%

CCCCCCCCCC1CC(=O)OC23CCCC(=O)C12O3 (stereo not given)
inactive: [1] -10.8% | [2] -32% | [3] 9.2% | [4] 15.8% | [5] -8% | [6] -17.6%

CCOC(=O)Cn1c(C(F)(F)F)nc2nc(Cl)c(Cl)nc21
inactive: [1] -0.6% | [2] -22.9% | [3] -33.5% | [4] -94.9% | [5] -19.9% | [6] -17.1%

COc1cc2c3c(c1)nc(C)n3C(=O)C(C)S2 (stereo not given)
inactive: [1] -26.8% | [2] -46.9% | [3] -22.9% | [4] 12.3% | [5] 11.3% | [6] -22%

c1ccc2c(c1)NC1C3(CCC4CCCCC241)SCCS3 (stereo not given)
inactive: [1] 9.45% | [2] 2.3% | [3] 6.8% | [4] 8.8% | [5] -2.1% | [6] -1.15%

NC(N)=NCC1CCCCCCN1 (stereo not given)
inactive: [1] -9.2% | [2] -20.7% | [3] -21.1% | [4] 18.6% | [5] -12.6% | [6] 12.9%

CCOC1NC(/N=C/c2ccc(OC)cc2)=C(C#N)C1C#N (stereo not given)
inactive: [1] -29.2% | [2] -6.7% | [3] -49.5% | [4] 12.4% | [5] -28.1% | [6] -35%

CC(C)(C)C1CCC(C(=O)O)CC1 (stereo not given)
inactive: [1] 24.4% | [2] -3.05% | [3] 19.8% | [4] 10.6% | [5] 5.6% | [6] 24.9%

CC(=O)NC1CC(=O)N(c2ccccc2)C1=O (stereo not given)
inactive: [1] 16.4% | [2] 7.8% | [3] 12.2% | [4] 5.9% | [5] -1.8% | [6] -19.1%

Cc1onc(-c2ccccc2)c1NC(=O)OC(C)c1cccnc1 (stereo not given)
inactive: [1] -6.3% | [2] -22.9% | [3] 3.7% | [4] 4.9% | [5] 18.1% | [6] 3.55%

CCOc1ccc2nc(NC(=O)CC(C)=O)sc2c1
inactive: [1] -17.6% | [2] -22% | [3] -4.3% | [4] 7.6% | [5] -17.9% | [6] 7.35%

CCCCCC(=O)N1CCCCC1CC (stereo not given)
inactive: [1] -8.55% | [2] 7.15% | [3] -19.6% | [4] -10.1% | [5] -25.6% | [6] -28.1%

O=C(Cc1nc(-c2ccccc2)cc(=O)n1-c1ccccc1Cl)c1ccncc1
inactive: [1] 32.4% | [2] 12.5% | [3] -6.3% | [4] 21.2% | [5] -1.2% | [6] 20.4%

Nc1ccc(S(=O)(=O)CC(=O)N2CCOCC2)cc1
inactive: [1] 6.2% | [2] -10.8% | [3] 8.3% | [4] 17.9% | [5] 4.95% | [6] 22.5%

CC(C#N)NC(=O)NC(C)C(N)=O (stereo not given)
inactive: [1] 3.85% | [2] 6.3% | [3] -5% | [4] -48.3% | [5] 8.2% | [6] -27.7%

CN(C)c1ccc(C=C2C(=O)OC(C)(C)OC2=O)cc1Br
inactive: [1] 1.55% | [2] -13.8% | [3] -4.1% | [4] 32% | [5] -17.6% | [6] 10.7%

N#CC1=C(Nc2ccccc2)SC(c2cccs2)NC1=O (stereo not given)
inactive: [1] 12.4% | [2] 4.7% | [3] 20.6% | [4] 16.5% | [5] 11.9% | [6] 23.2%

NC(=O)NC(=O)OCCOC(=O)NC(N)=O
inactive: [1] -28.4% | [2] -11.7% | [3] -13.3% | [4] -16.7% | [5] -8.85% | [6] -13.2%

C=CCc1cc(Br)ccc1O
inactive: [1] 20.7% | [2] 5.9% | [3] -9.85% | [4] 11.1% | [5] -17.4% | [6] 33.5%

OC1CCC2=C(C1)C1CCC2C1 (stereo not given)
inactive: [1] 9.05% | [2] -10.7% | [3] -11.8% | [4] -18.4% | [5] -12% | [6] 15.8%

CCC(C)(O)C(=O)O (stereo not given)
inactive: [1] 9.8% | [2] -9.4% | [3] -32.4% | [4] -4.75% | [5] -13.3% | [6] -15.2%

N#CC(N)(C(=O)CCC(=O)Nc1cccc(Cl)c1)c1ccc(Cl)cc1 (stereo not given)
inactive: [1] 1.7% | [2] 12.6% | [3] 7.7% | [4] 8.15% | [5] -2% | [6] 2.15%

CC(O)(CNS(=O)(=O)c1ccccc1)c1ccccc1 (stereo not given)
inactive: [1] 14.2% | [2] 8.8% | [3] 0.6% | [4] -36.9% | [5] -31.2% | [6] -16.6%

COc1ccc(C(N)C(=O)O)cc1 (stereo not given)
inactive: [1] -17.4% | [2] -9.4% | [3] -6.8% | [4] -21.6% | [5] -12.5% | [6] -10.9%

CCCN(CCN(CC)CC)C(=O)N(CC)CC
inactive: [1] -11% | [2] 14.3% | [3] 3.2% | [4] -19.1% | [5] 6.35% | [6] -17.6%

CC(C)CCCC(C)C1CCC2C3CCC4Cc5c(c6ccccc6n5C)CC4(C)C3CCC12C (stereo not given)
inactive: [1] -13.2% | [2] 35% | [3] -5.75% | [4] -27.8% | [5] -8.95% | [6] 21.9%

Cc1cc(Cl)ccc1NC(=O)NC(C)(C)COC(=O)Nc1cccc(Cl)c1
inactive: [1] 26% | [2] -7.3% | [3] 23.4% | [4] 9.15% | [5] 16.1% | [6] 27.9%

O=C(OCC(F)(F)C(F)(F)C(F)(F)C(F)(F)C(F)(F)C(F)F)OCC(F)(F)C(F)(F)C(F)(F)C(F)(F)C(F)(F)C(F)F
inactive: [1] 0.1% | [2] 9.05% | [3] -5.45% | [4] -3.65% | [5] -0.6% | [6] 0.95%

COc1ccc(C(NC(=O)C[C@@H](C(=O)N(C)C(C)C(=O)O)N(C)C(=O)[C@@H]2CCCN2C(=O)[C@H](C(C)C)N(C)C(=O)C(C(C)C)N(C)C(=O)[C@H](Cc2ccccc2)N(C)C(=O)C(NC(=O)OC(C)(C)C)C(C)C)c2ccc(OC)cc2)cc1 (stereo not given in full) (Boc-[ξV][NMeF][ξNMeV][NMeV]P[NMeD](X15)[ξNMeA]-OH)
inactive: [1] -30.5% | [2] -23.9% | [3] -20.9% | [4] -7.45% | [5] -6.25% | [6] -31.4%

c1ccc(C(c2cccc3c2ccc2ccccc23)C(c2ccccc2)c2cccc3c2ccc2ccccc23)cc1 (stereo not given)
inactive: [1] 4.75% | [2] -9.6% | [3] -33.3% | [4] -19.6% | [5] -22.4% | [6] -12.7%

CSc1cc(=O)n(C2OC(CO)C(O)C2O)c(=O)[nH]1 (stereo not given)
inactive: [1] 9.05% | [2] -5.35% | [3] 17.6% | [4] -14.9% | [5] 10.1% | [6] 25.7%
